Source: the supplement of paper PMC10849652
Of roughly 8,800 targets only a part is listed; those with a hit were picked by preference. About 0.5% of all pairs of compound and target were hits. Values without a mark were called inactive.

compound: c1ccc([C@@H]2C[C@H]2NC2CCNCC2)cc1; assay: log2 fold change, soluble protein after heating vs DMSO (PISA); higher = thermal stabilisation; K562 lysate, 10 uM; active = over 0.2 and 3.5 SD of the protein, either way, in both replicates (recomputed)
In short: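 Values give the log-two fold change in thermal stability against solvent controls, from duplicates. Crude K562 extract at 1 mg/mL protein, made by dounce homogenisation in PBS pH 7.4 with 1 mM MgCl2, was treated with 10 μM compound for 30 min. After 3 min heating across 48°C-58°C, aliquots were pooled, adjusted to 0.5% NP-40 at 4°C and centrifuged at 21,000xg for 90 min. The supernatant was measured by TMTpro 16plex LC-MS/MS with channel sums equalised.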

Chain of UniProt O94855 (O94855 whole entry, looked up): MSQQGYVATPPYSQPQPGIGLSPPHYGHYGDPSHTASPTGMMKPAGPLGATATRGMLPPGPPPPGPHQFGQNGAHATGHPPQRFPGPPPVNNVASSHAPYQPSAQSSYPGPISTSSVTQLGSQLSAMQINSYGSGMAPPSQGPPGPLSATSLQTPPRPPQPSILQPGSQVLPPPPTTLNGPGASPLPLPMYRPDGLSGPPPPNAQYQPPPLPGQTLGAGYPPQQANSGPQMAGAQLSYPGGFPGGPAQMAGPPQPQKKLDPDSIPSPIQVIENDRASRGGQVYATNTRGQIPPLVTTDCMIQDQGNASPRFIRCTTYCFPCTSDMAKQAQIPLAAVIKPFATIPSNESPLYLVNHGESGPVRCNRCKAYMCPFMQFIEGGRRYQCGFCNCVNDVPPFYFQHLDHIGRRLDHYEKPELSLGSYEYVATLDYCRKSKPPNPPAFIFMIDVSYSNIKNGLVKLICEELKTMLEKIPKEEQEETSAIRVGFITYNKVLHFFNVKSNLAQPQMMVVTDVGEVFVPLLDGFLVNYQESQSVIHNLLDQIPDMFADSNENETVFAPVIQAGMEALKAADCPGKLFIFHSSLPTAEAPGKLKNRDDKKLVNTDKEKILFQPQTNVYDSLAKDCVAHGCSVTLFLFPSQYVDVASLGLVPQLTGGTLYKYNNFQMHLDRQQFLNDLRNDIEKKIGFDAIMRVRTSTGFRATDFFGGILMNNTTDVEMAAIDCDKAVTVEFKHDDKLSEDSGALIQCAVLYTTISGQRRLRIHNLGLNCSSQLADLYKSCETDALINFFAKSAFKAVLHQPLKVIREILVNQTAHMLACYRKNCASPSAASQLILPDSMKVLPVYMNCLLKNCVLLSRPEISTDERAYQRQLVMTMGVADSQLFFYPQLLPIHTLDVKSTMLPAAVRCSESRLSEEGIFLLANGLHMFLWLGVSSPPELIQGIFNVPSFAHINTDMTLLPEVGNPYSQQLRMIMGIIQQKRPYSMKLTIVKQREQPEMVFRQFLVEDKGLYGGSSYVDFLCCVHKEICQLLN
Chain of UniProt Q6UVJ0 (Q6UVJ0 whole entry, looked up): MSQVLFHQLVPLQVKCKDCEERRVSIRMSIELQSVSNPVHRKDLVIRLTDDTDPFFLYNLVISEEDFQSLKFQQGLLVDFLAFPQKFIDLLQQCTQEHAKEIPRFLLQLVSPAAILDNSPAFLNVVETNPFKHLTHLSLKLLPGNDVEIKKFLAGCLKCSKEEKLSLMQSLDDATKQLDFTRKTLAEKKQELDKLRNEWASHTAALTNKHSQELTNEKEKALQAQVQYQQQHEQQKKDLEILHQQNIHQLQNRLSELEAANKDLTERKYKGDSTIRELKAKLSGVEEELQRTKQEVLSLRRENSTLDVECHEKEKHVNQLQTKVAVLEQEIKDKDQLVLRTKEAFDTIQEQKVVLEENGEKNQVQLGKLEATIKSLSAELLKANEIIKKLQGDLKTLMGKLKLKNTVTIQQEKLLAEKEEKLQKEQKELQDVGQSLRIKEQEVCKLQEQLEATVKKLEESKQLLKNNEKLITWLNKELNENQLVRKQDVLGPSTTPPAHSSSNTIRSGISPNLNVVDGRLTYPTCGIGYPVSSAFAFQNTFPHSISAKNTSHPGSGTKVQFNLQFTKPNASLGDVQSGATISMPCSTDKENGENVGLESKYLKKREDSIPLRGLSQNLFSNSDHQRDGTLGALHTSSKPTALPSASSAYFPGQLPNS
Chain of UniProt Q15283 (Q15283 whole entry, looked up): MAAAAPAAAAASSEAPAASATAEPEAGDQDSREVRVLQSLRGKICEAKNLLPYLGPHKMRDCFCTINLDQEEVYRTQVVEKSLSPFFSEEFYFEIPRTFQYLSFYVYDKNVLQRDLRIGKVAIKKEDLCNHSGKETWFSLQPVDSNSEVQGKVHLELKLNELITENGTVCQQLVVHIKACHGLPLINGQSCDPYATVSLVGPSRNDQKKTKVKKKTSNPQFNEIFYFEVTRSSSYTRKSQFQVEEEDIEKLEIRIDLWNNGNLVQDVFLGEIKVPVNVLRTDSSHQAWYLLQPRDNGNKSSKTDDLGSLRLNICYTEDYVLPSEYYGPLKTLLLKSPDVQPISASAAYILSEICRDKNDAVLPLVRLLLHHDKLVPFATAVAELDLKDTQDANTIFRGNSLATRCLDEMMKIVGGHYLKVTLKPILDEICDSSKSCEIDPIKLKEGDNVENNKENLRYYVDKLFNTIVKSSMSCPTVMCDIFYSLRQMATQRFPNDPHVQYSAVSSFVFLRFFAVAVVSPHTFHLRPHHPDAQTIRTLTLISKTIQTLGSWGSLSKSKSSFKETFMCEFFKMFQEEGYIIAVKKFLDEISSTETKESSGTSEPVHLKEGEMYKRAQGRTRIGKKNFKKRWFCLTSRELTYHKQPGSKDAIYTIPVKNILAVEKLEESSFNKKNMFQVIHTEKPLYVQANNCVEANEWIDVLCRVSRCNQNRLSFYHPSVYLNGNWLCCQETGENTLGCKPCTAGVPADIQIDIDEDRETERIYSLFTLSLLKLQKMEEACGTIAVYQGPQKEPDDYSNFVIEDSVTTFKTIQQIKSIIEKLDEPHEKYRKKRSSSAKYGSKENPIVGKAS
Chain of UniProt P35250 (P35250 whole entry, looked up): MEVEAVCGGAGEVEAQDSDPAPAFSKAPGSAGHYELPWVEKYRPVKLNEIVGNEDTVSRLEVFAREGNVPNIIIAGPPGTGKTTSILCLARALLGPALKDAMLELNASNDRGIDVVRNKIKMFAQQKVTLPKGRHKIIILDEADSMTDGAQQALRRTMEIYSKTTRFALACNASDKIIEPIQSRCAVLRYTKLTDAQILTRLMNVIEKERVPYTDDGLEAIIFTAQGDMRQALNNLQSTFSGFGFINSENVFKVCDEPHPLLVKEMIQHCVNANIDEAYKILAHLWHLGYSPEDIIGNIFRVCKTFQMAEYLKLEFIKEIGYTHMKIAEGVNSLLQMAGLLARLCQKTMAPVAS
Chain of UniProt Q96EE3 (Q96EE3 whole entry, looked up): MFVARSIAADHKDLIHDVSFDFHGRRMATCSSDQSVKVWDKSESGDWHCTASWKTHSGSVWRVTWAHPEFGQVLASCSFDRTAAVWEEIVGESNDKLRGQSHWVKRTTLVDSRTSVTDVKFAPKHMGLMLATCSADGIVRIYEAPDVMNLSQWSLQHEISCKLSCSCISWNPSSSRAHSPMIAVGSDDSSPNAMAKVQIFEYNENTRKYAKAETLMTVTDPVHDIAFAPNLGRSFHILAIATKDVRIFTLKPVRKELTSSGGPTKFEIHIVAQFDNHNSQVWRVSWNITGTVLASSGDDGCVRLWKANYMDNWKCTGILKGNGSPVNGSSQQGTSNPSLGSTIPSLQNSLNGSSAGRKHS
Chain of UniProt P54136 (P54136 whole entry, looked up): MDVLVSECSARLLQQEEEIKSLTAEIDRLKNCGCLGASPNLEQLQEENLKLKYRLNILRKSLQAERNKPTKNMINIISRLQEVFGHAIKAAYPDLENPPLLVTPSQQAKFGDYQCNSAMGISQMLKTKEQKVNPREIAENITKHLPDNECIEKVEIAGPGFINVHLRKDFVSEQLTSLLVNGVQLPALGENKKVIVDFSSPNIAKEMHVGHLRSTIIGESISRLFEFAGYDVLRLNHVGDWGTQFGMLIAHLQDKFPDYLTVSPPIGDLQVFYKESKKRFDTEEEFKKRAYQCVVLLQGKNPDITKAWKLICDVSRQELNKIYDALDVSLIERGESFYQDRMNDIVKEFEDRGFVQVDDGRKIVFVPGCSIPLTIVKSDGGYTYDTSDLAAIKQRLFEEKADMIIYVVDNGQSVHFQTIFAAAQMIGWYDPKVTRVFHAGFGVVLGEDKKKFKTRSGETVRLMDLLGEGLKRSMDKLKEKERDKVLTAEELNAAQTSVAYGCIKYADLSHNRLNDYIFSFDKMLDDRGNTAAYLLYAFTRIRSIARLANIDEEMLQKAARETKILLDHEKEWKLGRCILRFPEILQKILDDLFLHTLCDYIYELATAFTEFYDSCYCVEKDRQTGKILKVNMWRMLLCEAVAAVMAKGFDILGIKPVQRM
Chain of UniProt Q13530 (Q13530 whole entry, looked up): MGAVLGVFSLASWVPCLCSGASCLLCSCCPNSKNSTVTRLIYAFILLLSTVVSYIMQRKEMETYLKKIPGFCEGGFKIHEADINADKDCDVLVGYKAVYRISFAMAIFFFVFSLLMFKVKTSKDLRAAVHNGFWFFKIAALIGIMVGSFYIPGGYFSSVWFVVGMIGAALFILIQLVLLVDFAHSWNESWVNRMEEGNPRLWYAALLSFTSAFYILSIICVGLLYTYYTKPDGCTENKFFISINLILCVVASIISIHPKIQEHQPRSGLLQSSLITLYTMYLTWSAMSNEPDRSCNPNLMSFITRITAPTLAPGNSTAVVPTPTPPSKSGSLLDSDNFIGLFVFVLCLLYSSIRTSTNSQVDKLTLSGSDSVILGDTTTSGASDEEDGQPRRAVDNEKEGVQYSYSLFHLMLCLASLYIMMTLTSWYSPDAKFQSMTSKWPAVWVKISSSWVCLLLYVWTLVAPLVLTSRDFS
Chain of UniProt O00767 (O00767 whole entry, looked up): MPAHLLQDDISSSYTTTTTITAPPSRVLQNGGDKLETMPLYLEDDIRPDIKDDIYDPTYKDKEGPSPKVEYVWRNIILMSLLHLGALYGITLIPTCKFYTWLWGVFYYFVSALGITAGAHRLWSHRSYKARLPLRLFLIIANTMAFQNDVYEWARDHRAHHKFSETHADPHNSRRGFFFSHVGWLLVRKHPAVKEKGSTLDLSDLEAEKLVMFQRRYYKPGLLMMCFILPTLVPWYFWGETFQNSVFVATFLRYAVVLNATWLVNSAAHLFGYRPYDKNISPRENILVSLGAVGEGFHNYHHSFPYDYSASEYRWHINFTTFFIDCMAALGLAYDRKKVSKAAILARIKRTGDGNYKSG
Chain of UniProt Q9BUV8 (Q9BUV8 whole entry, looked up): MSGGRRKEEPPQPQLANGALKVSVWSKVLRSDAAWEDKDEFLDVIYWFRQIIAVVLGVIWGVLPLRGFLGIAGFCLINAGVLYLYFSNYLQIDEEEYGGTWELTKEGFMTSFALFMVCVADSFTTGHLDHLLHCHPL

Target	log2 fold change
RNASEH2B (UniProt Q5TBB1)	0.049
RARS (UniProt P54136)	0.091
RDH10 (UniProt Q8IZV5)	-0.06
RDX (UniProt P35241)	0.148
RABGGTB (UniProt P53611)	-0.017
SCO2 (UniProt O43819)	-0.074
RAD51C (UniProt O43502)	-0.004
SASS6 (UniProt Q6UVJ0)	0.037
RIOK3 (UniProt O14730)	0.016
RPS26P11 (UniProt Q5JNZ5)	-0.31 (active)
SCCPDH (UniProt Q8NBX0)	-0.164
SERINC3 (UniProt Q13530)	-0.175
RAB5IF isoform 5 (UniProt Q9BUV8)	0.364
RBBP7 isoform 2 (UniProt Q16576)	-0.033
SCD (UniProt O00767)	-0.184
RBSN (UniProt Q9H1K0)	-0.019
SCML2 (UniProt Q9UQR0)	0.02
RAP1B (UniProt P61224)	0.02
RFC2 (UniProt P35250)	-0.033
SEC24D isoform 2 (UniProt O94855)	0.009
RASA2 (UniProt Q15283)	0.037
RECQL5 (UniProt O94762)	0.064
SEH1L isoform 1 (UniProt Q96EE3)	-0.028
RBMX (UniProt P38159)	-0.072
RNF170 (UniProt Q96K19)	-0.026
RFC3 (UniProt P40938)	0.024
RPL37A (UniProt P61513)	0.166
RAB21 (UniProt Q9UL25)	0.127
RALGAPB (UniProt Q86X10)	0.006
RNF181 (UniProt Q9P0P0)	0.066
